Assay [1] in a line: compounds binding Alexa647 anti-His antibody – biochemical, small-molecule microarray, 635 nm fluorescence, artefact control for SMM control protein annotation, primary screen (AID 1128).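 Also: score merges feature fluorescence with signal-to-noise for each printed compound spot.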 The settings on record: higher = more signal.
Assay [2] concerns Human papillomavirus type 1a E7 protein (residues 1-88). Nature of the assay: HPV1a E7 small-molecule binders, primary screen, biochemical, small-molecule microarray, residues 1-88, 635 nm (AID 1129). The note with it: small-molecule microarray binding, fluorescence 635 nm; higher = more signal.
Assay [3] has as its target Focal adhesion kinase 1 (Homo sapiens) (UniProt Q05397). In words: PTK2 protein binding on printed compound slides – biochemical, small-molecule microarray, 635/667 nm fluorescence, BSA, DTT, primary screen (AID 1130).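 Also: composite of spot emission at 667 nm and signal to noise over triplicate slides.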 The note with it: 635 nm fluorescence, higher = more signal.
Assay [4] deals with Fibrinogen (Alexa647-labelled). Nature of the assay: Alexa647-fibrinogen binding to printed small molecules – biochemical, small-molecule microarray, 635/667 nm fluorescence, artefact control for SMM control-protein annotation, profiling panel (AID 1131).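 Also: z-score merges 667 nm fluorescence with per-spot signal-to-noise over triplicate slides.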 The note with it: fibrinogen-A647 binding fluorescence, higher = more signal.
Assay [5] has as its target Follistatin (Homo sapiens) (UniProt P19883). In words: FST protein binding to printed compounds – biochemical, small-molecule microarray, 635/667 nm fluorescence, primary screen (AID 1132). The note with it: 635 nm fluorescence, higher = more signal.
Assay [6] addresses Fibroblast growth factor 2 (Homo sapiens) (UniProt P09038). Nature of the assay: basic fibroblast growth factor binding to printed compounds – biochemical, small-molecule microarray, 635/667 nm fluorescence, primary screen (AID 1133). The note with it: FGF2, fluorescence 635/667, higher = more signal.
A short description of assay [7]: JC-1 mitochondrial potential readout, lung cancer cells – cell-based, A549, JC-1 fluorescence, basal, 24 h, 100 nL, profiling panel (AID 1138).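 Also: A549 lung adenocarcinoma cells under basal conditions with no added stimulus; test concentration not given here.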 The note with it: higher = more signal.
Another assay relates to Lefty1. In words: Lefty1 protein binding to printed compounds – biochemical, small-molecule microarray, 635/667 nm fluorescence, primary screen (AID 1139). The note with it: fluorescence 635/667, higher = more signal.
Assay [8] has as its system wheat germ agglutinin (Triticum aestivum), Alexa647-labelled. In words: Alexa647-WGA lectin binding to printed small molecules – biochemical, small-molecule microarray, 635/667 nm fluorescence, artefact control for SMM control-protein annotation, profiling panel (AID 1140).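 Also: score merges 667 nm feature emission with signal to noise over triplicate slides.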 The note with it: WGA-A647 binding, 635 nm fluorescence, higher = more signal.
The target of assay [9] is Luciferin 4-monooxygenase (Photinus pyralis) (UniProt P08659). In words: inhibition of purified Photinus pyralis luciferase – biochemical, luminescence, purified enzyme, 2006 set, primary screen (AID 1141).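 Also: cell-free assay with purified firefly luciferase at 100 ng per well in PBS; test concentration not given here.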 The note with it: purified firefly luciferase, SteadyGlo luminescence, 30 min; higher = more signal, called active from +8 up or from −8 down.
Chain of Luciferin 4-monooxygenase (Photinus pyralis) (P08659 whole entry, looked up): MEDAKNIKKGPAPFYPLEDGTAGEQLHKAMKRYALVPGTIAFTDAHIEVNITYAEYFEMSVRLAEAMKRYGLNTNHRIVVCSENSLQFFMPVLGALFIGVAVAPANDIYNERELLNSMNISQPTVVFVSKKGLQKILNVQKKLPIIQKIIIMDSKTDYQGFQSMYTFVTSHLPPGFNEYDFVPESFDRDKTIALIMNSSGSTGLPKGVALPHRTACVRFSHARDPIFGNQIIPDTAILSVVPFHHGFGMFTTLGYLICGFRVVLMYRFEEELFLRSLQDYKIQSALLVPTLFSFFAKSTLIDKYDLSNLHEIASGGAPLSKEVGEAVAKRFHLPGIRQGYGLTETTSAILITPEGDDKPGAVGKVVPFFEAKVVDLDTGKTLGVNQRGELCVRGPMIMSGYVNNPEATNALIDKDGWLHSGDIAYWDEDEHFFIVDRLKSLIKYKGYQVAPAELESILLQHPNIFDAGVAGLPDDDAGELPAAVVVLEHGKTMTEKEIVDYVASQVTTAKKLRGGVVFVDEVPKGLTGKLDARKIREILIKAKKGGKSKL
Assay [10] deals with Wnt5a (protein binding on small-molecule microarray). Nature of the assay: small molecules binding Wnt5a protein – biophysical, small-molecule microarray, 635/667 nm fluorescence, primary screen (AID 1142).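 Also: fluorescence read at 667 nm with signal to noise per printed feature.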 The settings on record: 635 nm fluorescence, higher = more signal.
Assay [11] can be described thus: ATP-based viability of Huh7 replicon cells – cell-based, CellTiter-Glo luminescence, basal, 48 h, cytotoxicity control for HCV replication inhibitor project, primary screen (AID 1143).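 Also: Huh7 hepatoma cells carrying a hepatitis C replication reporter with no stimulus; test concentration not given here.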 The settings on record: higher = more signal, called active from +8 up or from −8 down. A general note: Replicon systems follow genome replication, usually without infectious particles.

Assay [12] in a line: Pseudomonas biofilm growth suppression – PAO1 strain, BacTiter-Glo luminescence, LB-PBS, primary screen (AID 1144). The note with it: P. aeruginosa PAO1 biofilm, 12 h, higher = more signal.
Assay [13] is described as follows: basal CRE-LacZ reporter activity in PC12 – cell-based, unstimulated, primary screen (AID 1145). The note with it: no forskolin, luminescence, 4.5 h, higher = more signal, called active from +8 up or from −8 down.
A short description of assay [14]: forskolin-driven CRE-LacZ activity in PC12 – cell-based, CRE-LacZ reporter, forskolin-stimulated, primary screen (AID 1146).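 Also: PC12 cells with 6xCRE LacZ reporter stimulated by forskolin 10 µM; beta-galactosidase reporter signal reflecting CREB driven transcription.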 The note with it: luminescence, 4.5 h, higher = more signal, called active from +8 up or from −8 down.
Assay [15] addresses Streptavidin (Streptomyces avidinii) (UniProt P22629). Nature of the assay: compounds binding control protein streptavidin – biophysical, small-molecule microarray, 635/667 nm fluorescence, artefact control for SMM compound annotation, primary screen (AID 1147).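 Also: signal reflects streptavidin binding to arrayed compounds as a control protein.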 The note with it: higher = more signal.
Assay [16] is described as follows: probe aInhba binding on compound microarray – biochemical, small-molecule microarray, 635/667 nm fluorescence, primary screen (AID 1148).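 Also: score merges 667nm spot fluorescence with signal-to-noise for antibody binding to printed compounds.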 The settings on record: higher = more signal.
In assay [17] the target is Torsin-1A (Homo sapiens) (UniProt O14656). In words: TOR1A wild-type binding on microarray – cell lysate, small-molecule microarray, lysate, 635/667 nm, primary screen (AID 1149). The settings on record: COS7 hTOR1A-WT lysate, 635 nm fluorescence, higher = more signal.
Chain of Torsin-1A (Homo sapiens) (O14656 whole entry, looked up): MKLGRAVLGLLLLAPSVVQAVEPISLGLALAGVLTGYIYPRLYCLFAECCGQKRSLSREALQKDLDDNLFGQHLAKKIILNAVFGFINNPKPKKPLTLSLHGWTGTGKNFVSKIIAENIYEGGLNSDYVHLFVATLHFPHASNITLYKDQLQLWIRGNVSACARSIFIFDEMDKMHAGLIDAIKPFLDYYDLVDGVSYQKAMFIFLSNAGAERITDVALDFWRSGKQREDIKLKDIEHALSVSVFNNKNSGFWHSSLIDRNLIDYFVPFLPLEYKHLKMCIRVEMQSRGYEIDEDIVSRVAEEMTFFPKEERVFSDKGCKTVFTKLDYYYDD
Assay [18] has the same target. In words: torsin A mutant lysate binding on microarrays – cell lysate, small-molecule microarray, COS7 lysate, 635/667 nm fluorescence, primary screen (AID 1150).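 Also: score pools 667 nm emission and signal to noise measuring lysate protein binding.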 The settings on record: COS7 hTOR1A mutant lysate, 635 nm fluorescence, higher = more signal.
Assay [19] concerns Sonic hedgehog protein (Shh). In words: Sonic hedgehog microarray binding compounds – biochemical, small-molecule microarray, 635/667 nm fluorescence, primary screen (AID 1151).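 Also: Shh protein binding to compounds spotted on small-molecule microarray slides; score combines spot fluorescence intensity with signal-to-noise across triplicate slides.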 The settings on record: 635 nm fluorescence, higher = more signal.

Structures are written as SMILES. Active and inactive are the calls of the source. Unless noted, no rule for the calls is given here.

Chain of Focal adhesion kinase 1 (Homo sapiens) (Q05397 whole entry, looked up): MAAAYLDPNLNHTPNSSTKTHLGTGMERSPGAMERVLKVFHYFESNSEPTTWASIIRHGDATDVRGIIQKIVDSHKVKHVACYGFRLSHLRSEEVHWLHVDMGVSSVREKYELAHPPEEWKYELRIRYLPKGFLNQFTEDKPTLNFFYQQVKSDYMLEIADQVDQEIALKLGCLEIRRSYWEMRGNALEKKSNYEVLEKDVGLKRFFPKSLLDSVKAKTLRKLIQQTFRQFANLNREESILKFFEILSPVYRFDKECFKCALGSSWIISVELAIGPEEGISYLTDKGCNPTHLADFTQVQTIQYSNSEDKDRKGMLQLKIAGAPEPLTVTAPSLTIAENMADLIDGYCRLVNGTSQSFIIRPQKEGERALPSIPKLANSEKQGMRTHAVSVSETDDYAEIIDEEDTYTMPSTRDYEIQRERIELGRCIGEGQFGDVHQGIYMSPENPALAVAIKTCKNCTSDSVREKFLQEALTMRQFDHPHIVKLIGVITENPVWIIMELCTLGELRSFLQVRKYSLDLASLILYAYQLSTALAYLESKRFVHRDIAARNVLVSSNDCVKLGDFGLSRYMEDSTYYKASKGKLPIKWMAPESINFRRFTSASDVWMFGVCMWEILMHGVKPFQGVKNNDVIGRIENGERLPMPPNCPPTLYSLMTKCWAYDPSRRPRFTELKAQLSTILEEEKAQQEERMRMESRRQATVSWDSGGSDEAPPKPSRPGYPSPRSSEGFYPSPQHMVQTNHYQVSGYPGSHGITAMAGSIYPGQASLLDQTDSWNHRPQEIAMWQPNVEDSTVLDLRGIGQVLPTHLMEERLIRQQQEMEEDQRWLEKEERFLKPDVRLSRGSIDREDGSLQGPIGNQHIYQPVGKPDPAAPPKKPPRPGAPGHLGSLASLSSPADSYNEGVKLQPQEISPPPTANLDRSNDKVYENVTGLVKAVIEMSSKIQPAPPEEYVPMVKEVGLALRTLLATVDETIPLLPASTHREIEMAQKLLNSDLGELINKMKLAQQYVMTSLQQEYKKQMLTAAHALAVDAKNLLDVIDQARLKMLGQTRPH
Chain of Streptavidin (Streptomyces avidinii) (P22629 whole entry, looked up): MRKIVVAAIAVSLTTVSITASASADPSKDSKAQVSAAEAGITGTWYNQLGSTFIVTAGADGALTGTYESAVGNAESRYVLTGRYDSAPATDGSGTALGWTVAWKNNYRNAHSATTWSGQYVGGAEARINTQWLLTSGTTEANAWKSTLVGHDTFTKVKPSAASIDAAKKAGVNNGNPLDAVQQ
Chain of Fibroblast growth factor 2 (Homo sapiens) (P09038 whole entry, looked up): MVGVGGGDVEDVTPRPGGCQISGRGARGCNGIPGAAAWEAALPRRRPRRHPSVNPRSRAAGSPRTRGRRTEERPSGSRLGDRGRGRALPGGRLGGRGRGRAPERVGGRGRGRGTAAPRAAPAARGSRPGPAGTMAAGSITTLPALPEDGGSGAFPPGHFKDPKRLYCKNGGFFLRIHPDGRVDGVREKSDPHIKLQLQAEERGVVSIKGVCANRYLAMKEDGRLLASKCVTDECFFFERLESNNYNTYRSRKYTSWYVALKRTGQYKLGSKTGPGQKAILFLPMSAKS
Chain of Follistatin (Homo sapiens) (P19883 whole entry, looked up): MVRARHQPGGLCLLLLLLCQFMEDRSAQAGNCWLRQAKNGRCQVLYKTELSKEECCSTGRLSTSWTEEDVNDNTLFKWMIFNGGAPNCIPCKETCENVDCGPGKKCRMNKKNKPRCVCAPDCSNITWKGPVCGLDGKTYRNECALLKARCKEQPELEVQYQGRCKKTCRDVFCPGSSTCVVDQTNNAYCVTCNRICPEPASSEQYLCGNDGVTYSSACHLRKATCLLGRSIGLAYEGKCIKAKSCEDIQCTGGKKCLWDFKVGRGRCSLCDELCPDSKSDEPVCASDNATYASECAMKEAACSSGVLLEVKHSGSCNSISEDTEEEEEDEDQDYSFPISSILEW

`COc1cc(CO)cc(I)c1O[C@H]1C=C(C(=O)NCCO)C[C@@H](NCc2ccccc2F)[C@@H]1O`: the composite z-score in assay [1] came out at 0.271; in assay [2], 1.17; in assay [3], 0.0691; in assay [4], 0.124; in [5] it was 0.347; in assay [6] it was 0.974. For the same compound, the composite z-score is 1.19 in the assay with Lefty1; 0.278 in [8]; -0.145 in [10]; -0.0401 in assay [15]; -0.128 in assay [16]; 0.235 with Torsin-1A (Homo sapiens) [17]. The figures for the composite z-score (in the assay with Torsin-1A (Homo sapiens) [18]; in assay [19]) were -0.175 and 0.485, respectively. For the same compound, the z-score is 1.72 in [7]; -0.0791 (inactive) in [9]; -0.466 (inactive) in assay [11]; -0.251 (inactive) in [12]; 9.26 (active) in assay [13]; -1.22 (inactive) in [14].

In the case of `COCCCNC(=O)[C@@]1(Sc2ccc(C)cc2)CC(=O)N(C2Cc3ccccc3C2)[C@@H]1c1ccc(CO)cc1I`, the composite z-score in [1] is -0.961; in assay [2] it was -1.01; in [3] it was -1.01; in assay [4], -1.07; in assay [5], -1.01; in assay [6], -1.19. Also, the composite z-score is -1.68 with Lefty1; -0.0708 in [8]; -0.572 in assay [10]; -0.962 in [15]; -0.157 in assay [16]; -0.475 in the assay with Torsin-1A (Homo sapiens) [17]. Moreover, the values for the composite z-score (with Torsin-1A (Homo sapiens) [18]; in assay [19]) were -1.29 and -0.59, respectively. The z-score in [7] was 0.314; in [9] it was 0.553 (inactive); in [11], -0.712 (inactive); in assay [12], -0.141 (inactive); in assay [13] it was 0.0909 (inactive); in assay [14], 0.555 (inactive).

Turning to `CC1CC/C=C\[C@H]2OC34C=CCN(C(C)C)C(=O)[C@H]3N(CCCCCO)C(=O)[C@@H]4C2C(=O)O1` (stereo not given in full), the composite z-score is -1.07 in assay [1]; -1.71 in assay [2]; -0.6 in [3]; -1.29 in [4]; -0.985 in assay [5]; -1.17 in assay [6]. Also, the composite z-score in the assay with Lefty1 was -1.42; in assay [8], -0.892; in assay [10] it was -0.432; in [15], -1.16; in assay [16], -0.157; with Torsin-1A (Homo sapiens) [17], -1.14. The values for the composite z-score (with Torsin-1A (Homo sapiens) [18]; in assay [19]) were -0.751 and -0.375, respectively. Also, the z-score in [7] was 1.68; in assay [9], -1.39 (inactive); in assay [11] it was -0.262 (inactive); in assay [12], 1.39 (inactive); in [13], 1.67 (inactive); in assay [14], -0.478 (inactive).

Turning to `COc1cc(CO)cc(I)c1O[C@H]1C=C(C(=O)NCCO)C[C@@H](N(CC2CCCCC2)C(=O)c2ccc(C(F)(F)F)cc2)[C@@H]1O`, the composite z-score in [1] stood at 0.0463; in assay [2] it was 0.621; in [3], 0.0469; in assay [4], 0.367; in assay [5], 0.578; in assay [6] it was 0.12. Also, the composite z-score was 0.784 with Lefty1; 0.193 in assay [8]; -0.0143 in assay [10]; -0.0411 in assay [15]; -0.0403 in assay [16]; 0.0494 in the assay with Torsin-1A (Homo sapiens) [17]. Further, the composite z-score with Torsin-1A (Homo sapiens) [18] is 0.0547; in assay [19], 1.23. Also, the z-score is 0.53 in [7]; -0.795 (inactive) in assay [9]; -0.494 (inactive) in [11]; -0.312 (inactive) in [12]; 2.57 (inactive) in assay [13]; -1.22 (inactive) in assay [14].

Regarding `CCOC(=O)C[C@H]1[C@H](OC(=O)Cc2ccc3c(c2)OCO3)[C@@H](NC(=O)Cc2ccc(OC)cc2)c2cc(OCCCO)ccc2N1C(=O)c1ccccc1`, the composite z-score in assay [1] was 0.0506; in [2], 0.814; in [3], 0.668; in assay [4], 0.511; in assay [5], 0.41; in assay [6] it was 0.251. The composite z-score was 0.389 with Lefty1; 0.956 in assay [8]; 0.194 in [10]; 0.421 in assay [15]; -0.103 in assay [16]; -0.334 with Torsin-1A (Homo sapiens) [17]. For the same compound, the composite z-score with Torsin-1A (Homo sapiens) [18] worked out at 0.426; in assay [19], 0.528. The z-score was 1.57 in assay [7]; -0.566 (inactive) in [9]; -0.0801 (inactive) in assay [11]; -0.112 (inactive) in assay [12]; 0.222 (inactive) in assay [13]; -0.377 (inactive) in [14].

The values above are taken from PubChem BioAssay.
